Compound activity: PubChem, National Center for Advancing Translational Sciences (NCATS)
TDP1 inh: inhibitors of human tyrosyl-DNA phosphodiesterase TDP1; Q9NUW8; recombinant TDP1, AlphaScreen DNA substrate cleavage; Potency, µM (titrated, usually from 130 µM), without a hit: at the top dose activity change, negative = inhibition, usual class: inhibitors; 350,000 tested, 0.28% active; AID 485290; further: nearly all actives have a fitted effect of over 40% in size
Target sequence (Q9NUW8 whole entry, looked up): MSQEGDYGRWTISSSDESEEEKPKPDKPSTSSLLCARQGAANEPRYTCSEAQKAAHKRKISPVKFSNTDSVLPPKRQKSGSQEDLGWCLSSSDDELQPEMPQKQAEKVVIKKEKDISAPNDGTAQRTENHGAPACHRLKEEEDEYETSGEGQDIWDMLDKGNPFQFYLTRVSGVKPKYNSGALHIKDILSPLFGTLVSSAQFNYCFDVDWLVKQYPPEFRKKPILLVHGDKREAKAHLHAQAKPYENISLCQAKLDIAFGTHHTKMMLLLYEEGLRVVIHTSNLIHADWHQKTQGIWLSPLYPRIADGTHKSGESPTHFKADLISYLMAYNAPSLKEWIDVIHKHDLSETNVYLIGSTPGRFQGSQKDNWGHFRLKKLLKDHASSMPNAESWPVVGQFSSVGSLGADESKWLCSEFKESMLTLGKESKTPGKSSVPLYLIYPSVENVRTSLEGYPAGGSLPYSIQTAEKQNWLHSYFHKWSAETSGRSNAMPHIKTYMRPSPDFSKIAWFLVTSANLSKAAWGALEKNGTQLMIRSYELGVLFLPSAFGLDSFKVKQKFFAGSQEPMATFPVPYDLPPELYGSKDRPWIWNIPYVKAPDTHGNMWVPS
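Steps: enzyme plus compound, 15 min RT; add biotin/phosphotyrosine-FITC oligonucleotide (15 nM final), react 5 min; add donor/acceptor beads (10 ug/ml final), 10 min; read AlphaScreen. Tdp1 at 1 nM final.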
TDP1 cell noCPT: qHTS for Inhibitors of human tyrosyl-DNA phosphodiesterase 1 (TDP1): qHTS in cells in absence of CPT. DT40 Tdp1-/- hTDP1 cells, no CPT, ATP luminescence, 48 h. Potency, µM (doses to about 46.2 µM), without a hit: at the highest dose activity change, negative = growth inhibition, hits mostly inhibitors. AID 686978, 2013. 420,000 tested, 15% active; further: nearly all actives have a fitted effect of over 55% in size
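Camptothecin absent (DMSO only). Human TDP1-complemented DT40 knockout cells, 400 cells/well, 37 °C for minimum 48 hr; ATP measured via CellTiter-Glo, 30 min dark incubation, luminescence.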
DT40 TDP1 CPT: DT40-hTDP1 cell growth loss with CPT. chicken DT40 Tdp1-/-;hTDP1 cells + 20 nM CPT, ATP luminescence, 48 h. Potency, µM (top dose mostly 46.2 µM), without a hit: top-dose activity change, negative = growth inhibition, actives largely listed as inhibitors. 420,000 tested, 12% active; further: nearly all actives have a fitted effect of over 55% in size
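Chicken DT40 Tdp1-/- cells stably complemented with human TDP1 were seeded at 400 cells/well in medium containing 20 nM camptothecin, exposed to pin-transferred compounds, and grown at 37 °C for at least 48 hr. Viability was read as ATP luminescence.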
RORg inh: inhibitors of mouse ROR gamma transcriptional activity | P51450 | Drosophila S2 Gal4-RORgamma UAS-luciferase reporter, 20 h | Potency, µM (titrated, usually from 53.6 µM), for inactives: at the highest dose activity change, negative = inhibition, most hits filed as inhibitors | 310,000 tested, 5.4% active | AID 2551; further: nearly all actives have a fitted effect of over 60% in size
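Luciferase reporter read in Schneider cells carrying Gal4-RORγ (mouse) and UAS-Photinus luciferase; cells given compound 1 h before 700 uM copper sulfate induction, then incubated 20 h at ambient temperature.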
VP16 counter: Gal4-VP16 reporter inhibition counter-screen. Drosophila S2 Gal4-VP16 UAS-luciferase, luminescence, 20 h. Potency, µM (highest dose often 53.6 µM), for inactives: at the highest dose activity, negative = inhibition, hits mostly inhibitors. 310,000 tested, 3.5% active. AID 2546;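 further: Gal4-VP16 expression switched on by copper sulfate through the metallothionein promoter; nearly all actives have a fitted effect of over 50% in size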
The depositor's hits bear a star; [ ] = dose if it differs, or a comment. Shown are actives, neighbours in structure and some others; about 19% of the full set was active somewhere. The call rests on the fitted dose curve; in most records, active means well fitted curve in the direction sought with a large enough effect; inconclusive means small, poorly fitted or top-dose-only effect, or another doubt; inactive means no such curve, though single readings can be large; an effect the other way counts as inactive or inconclusive. On the % scale 0 is the no-effect control and ±100 the full control effect; potency means the concentration at half of the fitted maximal effect.

For COc1cc(/C=C2\C(C)=C(C#N)c3nc(N)c(C#N)c(C)c32)ccc1OCC(=O)O the results were TDP1 inh 5%, TDP1 cell noCPT inconclusive, DT40 TDP1 CPT 23µM*, RORg inh 2% and VP16 counter -2%.
CC(=O)c1ccc(OCC(=O)NCc2ccc(F)cc2)cc1 was read as TDP1 inh 0%, TDP1 cell noCPT -17%, DT40 TDP1 CPT -4%, RORg inh 15% and VP16 counter -11%.
Screening CC(C)Cn1c(-c2ccncc2)n[nH]c1=S returned TDP1 cell noCPT 4%, DT40 TDP1 CPT -1%, RORg inh inconclusive and VP16 counter 0%.
Nc1cnn(C2OC(CO)C(O)C2O)c(=O)n1 (centres undefined) was read as TDP1 inh -2%, TDP1 cell noCPT -9%, DT40 TDP1 CPT 8%, RORg inh -1% and VP16 counter -2%.
`CC(/C=N/NC(=O)COc1ccccc1C)=N\NC(=O)COc1ccccc1C` gave TDP1 inh -2%, TDP1 cell noCPT inconclusive, DT40 TDP1 CPT inconclusive, RORg inh -3% and VP16 counter 0%.
Cc1ccc(C(=O)N/C(=C\c2ccc(-c3ccc(Cl)cc3)o2)C(=O)NCCCN(C)C)cc1 was read as TDP1 inh 6%, TDP1 cell noCPT 12µM*, DT40 TDP1 CPT 12µM*, RORg inh inconclusive and VP16 counter inconclusive.
Screening Cc1ccc(NC(=O)CN(C)C(=O)Cc2c(Cl)cccc2Cl)cc1 returned TDP1 inh -7%, TDP1 cell noCPT 16µM*, DT40 TDP1 CPT inconclusive, RORg inh 3% and VP16 counter 1%.
For CCCCCN=Cc1c(C)[nH]n(-c2nc3ccccc3s2)c1=O the results were TDP1 inh 7%, TDP1 cell noCPT 4.6µM*, DT40 TDP1 CPT 2.1µM*, RORg inh 10µM* and VP16 counter inconclusive.
Screening CN(C)/C=N/c1c(C#N)cnn1-c1ccccc1 returned TDP1 inh 4%, TDP1 cell noCPT -20%, DT40 TDP1 CPT -2%, RORg inh 13% and VP16 counter -3%.
For CC(C)c1nc(N2CCN(C(=O)c3ccco3)CC2)c(C#N)c2c1COC(C)(C)C2 the results were TDP1 cell noCPT 21µM*, DT40 TDP1 CPT 15µM*, RORg inh -92% and VP16 counter inconclusive.
Screening CC(C)C[C@@H](COc1ccccc1)N1CCN(CCc2ccccc2)CCC1=O returned TDP1 cell noCPT 21µM*, DT40 TDP1 CPT 11µM*, RORg inh 20% and VP16 counter 10%.
`COc1ccc(OC)c(NS(=O)(=O)c2ccc(NC(C)=O)cc2)c1` gave TDP1 inh 5%, TDP1 cell noCPT inconclusive, DT40 TDP1 CPT -25%, RORg inh 12% and VP16 counter -1%.
COCCN1C(=O)C(=O)/C(=C(/O)c2ccc(S(=O)(=O)N3CCCCC3)cc2)C1c1ccc(OC)cc1 (centres undefined) was read as TDP1 inh 4%, TDP1 cell noCPT 9%, DT40 TDP1 CPT -11%, RORg inh 10% and VP16 counter -14%.
For CCCc1nnc2n1N=C(c1ccc([N+](=O)[O-])cc1)CS2 the results were TDP1 inh 1%, TDP1 cell noCPT -27%, DT40 TDP1 CPT 2%, RORg inh -4% and VP16 counter -1%.
O=C(NC1CC(=O)N(c2cccc(F)c2)C1)c1ccc(S(=O)(=O)N2CCCCC2)cc1 (centres undefined) was read as TDP1 inh -5%, TDP1 cell noCPT -23% and DT40 TDP1 CPT -18%.
Screening O=[N+]([O-])c1ccc(NCCCNS(=O)(=O)c2ccc(Cl)cc2)c(Cl)c1 returned TDP1 inh 4%, TDP1 cell noCPT 21µM*, DT40 TDP1 CPT 21µM*, RORg inh inconclusive and VP16 counter inconclusive.
CCOC(=O)N1CCN(Cc2nc3cc(NC(=O)c4cccs4)ccc3n2CC)CC1 was read as TDP1 inh 2%, TDP1 cell noCPT 26µM*, DT40 TDP1 CPT 23µM*, RORg inh 29% and VP16 counter 21%.
`O=C(NNC(=S)Nc1ccccc1)c1ccccc1[N+](=O)[O-]` gave TDP1 inh 6%, TDP1 cell noCPT -27%, DT40 TDP1 CPT 8%, RORg inh -33% and VP16 counter 20%.
For COC(=O)c1cc(OC)c(OC)cc1NC(=O)c1cccc(OC)c1OC the results were TDP1 inh 3%, TDP1 cell noCPT 5.8µM*, DT40 TDP1 CPT inconclusive, RORg inh 14% and VP16 counter -18%.
